Source: PubChem BioAssay AID1851 (National Center for Advancing Translational Sciences (NCATS), 2009)
The campaign covered roughly 16,000 compounds. About 4,000 (25%) were called active. Another 26% or so got no clear call; they are omitted. Calls come from the whole dose curve; as a rule, active = well fitted curve in the direction sought with a large enough effect; inconclusive = small, poorly fitted or top-dose-only effect, or effect the other way; inactive = no such curve, though single readings can be large or run the other way. Not all results are given here.

What follows are compounds tested against Cytochrome P450 2C9 (Homo sapiens) (UniProt P11712) (assay: Cytochrome panel assay with activity outcomes). Settings: recombinant CYP, pro-luciferin dealkylation, luminescence, p450-cyp2c9; series mostly up to 57.1 µM.
% is set by controls: 0 for no effect and ±100 for the full control effect.

Sequence of Cytochrome P450 2C9 (Homo sapiens) (P11712 whole entry, looked up): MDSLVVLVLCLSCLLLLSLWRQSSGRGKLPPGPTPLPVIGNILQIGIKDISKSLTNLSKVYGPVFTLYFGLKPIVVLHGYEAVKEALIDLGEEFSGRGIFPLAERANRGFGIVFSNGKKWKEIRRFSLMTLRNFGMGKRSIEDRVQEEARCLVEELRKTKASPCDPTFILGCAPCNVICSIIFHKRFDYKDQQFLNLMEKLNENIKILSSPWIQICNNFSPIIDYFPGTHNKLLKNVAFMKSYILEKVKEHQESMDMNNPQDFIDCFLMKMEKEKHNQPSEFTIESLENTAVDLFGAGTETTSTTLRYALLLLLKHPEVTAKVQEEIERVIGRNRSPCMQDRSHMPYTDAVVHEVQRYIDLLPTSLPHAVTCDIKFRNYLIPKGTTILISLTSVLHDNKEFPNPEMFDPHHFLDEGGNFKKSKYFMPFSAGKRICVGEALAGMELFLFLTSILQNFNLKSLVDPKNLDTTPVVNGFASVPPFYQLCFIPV

Row | SMILES | AC50 | activity, negative = inhibition
1 | O=C(CNCCO)N1CCc2ccccc21 | inactive | 
2 | CN(C)C[C@H]1CCC[C@@H](CN(C)C)C1=O |  | 1.9% [at 11.4 µM] (inactive)
3 | COc1cccc(CNC(=O)CCNC(=O)Cn2ccc3ccccc3c2=O)c1 | 3.16 µM (active) | 
4 | CCCCOc1ccc(/C=C/C(=O)NCCc2nc3ccccc3[nH]2)cc1 | 6.31 µM (active) | 
5 | O=C(Oc1ccccc1)N1CCC2(CC1)CCN(c1ccccc1)CC2 | inactive | 
6 | Cc1oc(-c2cccs2)[n+]([O-])c1C | inactive | 
7 | CCn1nccc1C(=O)Nc1nc2ccccc2n1CCN1CCCCC1 | inactive | 
8 | COC(=O)C1=C(C)NC(C)=C([N+](=O)[O-])[C@H]1c1ccccc1C(F)(F)F | 2 µM (active) | 
9 | COCC(=O)N1CCC2(CCCN(Cc3ccccc3)C2)CC1 | inactive | 
10 | CC1Cc2ccccc2N1C(=O)CN1C(=O)COc2ccccc21 (centres undefined) | 11.2 µM (active) | 
11 | Cc1nc(NS(=O)(=O)c2ccc(Br)cc2)c2c3c(sc2n1)CCC3 | 0.224 µM (active) | 
12 | Cc1ccccc1-c1cncnc1Nc1ccccc1 |  | -13.5% [at 2.29 µM] (inactive)
13 | CSc1ncnc2c1ncn2[C@@H]1O[C@@H](CO)[C@H](O)O[C@@H]1O |  | 1.22% [at 11.4 µM] (inactive)
14 | O=C(NC12CC3CC(CC(C3)C1)C2)N1CCN(c2nc(-c3ccccc3)cs2)CC1 | 12.6 µM (active) | 
15 | CCOC(=O)CSC1=C(C#N)C(c2sccc2C)CC(=O)N1 (centres undefined) | 12.6 µM (active) | 
16 | O=C(CCCN1CCC(O)(c2cccc(C(F)(F)F)c2)CC1)c1ccc(F)cc1 | inactive | 
17 | O=[N+]([O-])c1ccc(Cl)c(-c2ccc(/C=N/c3c(-c4ccco4)nc4ccccn34)o2)c1 | inactive | 
18 | CN1CC[C@@]2(CCCN(C(=O)c3cccn3C)C2)C1 | inactive | 
19 | COC(=O)[C@@]1(Cc2ccc(F)cc2)[C@H]2c3cc(C(=O)N4CCCC4)n(Cc4cccc5ccccc45)c3C[C@H]2CN1C(=O)c1ccccc1 | 1.58 µM (active) | 
20 | C[C@@H]1CCC[C@H](C)N1NC(=O)c1ccc(Cl)c(S(N)(=O)=O)c1 | inactive | 
21 | CC[N+](CC)(CC)CC(=O)Nc1c(C)cccc1C | inactive | 
22 | Cn1ncc(C#N)c1/N=C/N1CCCCCC1 | inactive | 
23 | COc1cccc(/C=N/NC(=O)c2cc(-c3cccn3C)n[nH]2)c1 | inactive | 
24 | CCOC(=O)c1ccccc1NC(=O)CSc1cccc[n+]1[O-] | inactive | 

Row | SMILES | AC50 | activity, negative = inhibition
25 | O[C@@H](C1=C/C(=C\c2ccncc2)c2ccccc21)c1ccncc1 | 0.1 µM (active) | 
26 | Cc1cc(O)c(C(C)C)cc1C1(c2cc(C(C)C)c(O)cc2C)OC(=O)c2ccccc21 | 0.316 µM (active) | 
27 | C[C@@H](C(=O)NCCc1c[nH]c2ccccc12)[C@H]1C[C@]1(C)[C@H](NC(=O)OCc1ccccc1)c1ccccc1 | 0.631 µM (active) | 
28 | COc1ccc(NC(=O)N2CCCC3(CCN(C(=O)c4cnccn4)CC3)C2)cc1 | inactive | 
29 | COc1cccc(C(=O)N(Cc2ccccc2)Cc2cc3cc4c(cc3[nH]c2=O)OCCO4)c1 | 10 µM (active) | 
30 | O=S(=O)(c1ccccc1)N1CCC2(CCCN(c3ccccc3)C2)CC1 | 1.26 µM (active) | 
31 | COc1cccc(Sc2cc(N3CCOCC3)nc(-c3ccccc3)n2)c1 | 10 µM (active) | 
32 | C[C@H]1COC(=O)[C@H](Cc2ccccc2)NC(=O)[C@@H](C)COC(=O)[C@H](Cc2ccccc2)NC1=O |  | -8.11% [at 11.4 µM] (inactive)
33 | COc1ccc2[nH]cc(CCNc3ncncc3-c3cccc(NS(C)(=O)=O)c3)c2c1 | 0.398 µM (active) | 
34 | Cc1cc(Cl)ccc1Oc1ncnc2oc(-c3ccccc3)cc12 | 4.47 µM (active) | 
35 | NS(=O)(=O)c1ccc(NCc2cnc3ccccc3n2)cc1 |  | 1.39% [at 11.4 µM] (inactive)
36 | N#C[C@H](c1ccccc1)N1CCCN([C@@H](C#N)c2ccccc2)C1c1ccccc1O (some centres undefined) | 3.16 µM (active) | 
37 | CN(C)C(=O)c1ccc(-c2cncnc2Nc2ccccc2)cc1 |  | -3.51% [at 2.29 µM] (inactive)
38 | COC(=O)[C@@]1(Cc2ccc(F)cc2)[C@H]2c3cc(C(=O)N4CCCC4)n(Cc4ccccn4)c3C[C@H]2CN1C(=O)c1ccccc1 | 2 µM (active) | 
39 | Cc1ccc(CS(=O)(=O)CCC(=O)NCc2ccccn2)cc1 | inactive | 
40 | CC(=O)OCC1=C(C(=O)O)N2C(=O)[C@@H](NC(=O)Cc3cccs3)[C@@H]2SC1 | inactive | 
41 | COc1cccc(/C=N/Nc2nc(N3CCCC3)nc(N3CCCC3)n2)c1O | 12.6 µM (active) | 
42 | COc1ccc(-n2c(=O)cnc3cnc(N(C)C)nc32)cc1 | inactive | 
43 | CN(C)c1ncc2nc(-c3cc(F)cc(F)c3)c(=O)n(Cc3cccs3)c2n1 | inactive | 
44 | COc1ccc(NC(=O)N2CC[C@@]3(CCCN(C(=O)c4cccn4C)C3)C2)cc1 | inactive | 
45 | O=C1C(Cl)=C(Nc2ccc(S(=O)(=O)Nc3ccccn3)cc2)C(=O)c2ccccc21 | 2 µM (active) | 
46 | CN1CCN(c2ncc3ncc(=O)n(-c4ccccc4)c3n2)CC1 | inactive | 
47 | CCOc1ccc(-c2cc(CCCC(=O)NCCc3ccc(OC)c(OC)c3OC)no2)cc1 | 1 µM (active) | 
48 | CC(C)(C)c1ccc(-c2nnc(SCC(=O)c3ccc4c(c3)OCCO4)o2)cc1 | 3.16 µM (active) | 

Row | SMILES | AC50 | activity, negative = inhibition
49 | O=C(N/N=C/c1cc([N+](=O)[O-])ccc1N1CCNCC1)c1ccc([N+](=O)[O-])cc1 | inactive | 
50 | CCCc1c(OCCCOc2ccc(OCC(=O)O)cc2)ccc(CC=O)c1O | inactive | 
51 | COc1ccc(CSc2nnnn2C)cc1[N+](=O)[O-] | inactive | 
52 | CC(C)Oc1ccc(CNC(=O)CC(c2ccccc2)c2cc(Cl)ccc2O)cc1 (centres undefined) | 2.24 µM (active) | 
53 | Cc1cc(Cl)ccc1NC(=O)CN1CCC(C(O)(c2ccccc2)c2ccccc2)CC1 | 7.08 µM (active) | 
54 | COc1c(O)cc2c(c1O)[C@@H]1O[C@@H](CO)[C@@H](O)[C@@H](O)[C@@H]1OC2=O | inactive | 
55 | CCN(CC)c1ncnc2c1sc1nc(C)cc(C)c12 | 17.8 µM (active) | 
56 | COc1ccccc1N1CCN(CCn2c(=O)[nH]c3c([nH]c4ccccc43)c2=O)CC1 | inactive | 
57 | CN1CCN2c3ncccc3Cc3ccccc3C2C1 (centres undefined) | 0.0501 µM (active) | 
58 | COc1ccc(NC(C)=O)cc1NC(=O)CN1CCN(C2c3ccccc3-c3ccccc32)CC1 | 10 µM (active) | 
59 | FC(F)Sc1ccc(N=C2NN=C(c3ccc4c(c3)OCCO4)CS2)cc1 | 22.4 µM (active) | 
60 | N=c1nc(N)nc(N)n1-c1ccc(S(N)(=O)=O)cc1 |  | -1.26% [at 11.4 µM] (inactive)
61 | CCC(C)NC(=O)c1cnn2c(C)c3c(nc12)CCCC3 (centres undefined) | inactive | 
62 | Nc1nc2ncc(CNc3ccc(C(=O)N[C@@H](CCC(=O)O)C(=O)O)cc3)nc2c(=O)[nH]1 |  | -2.91% [at 25.6 µM] (inactive)
63 | CCCNC(=O)Nc1ccc2c(c1)nc(C)n2C | inactive | 
64 | O=C(c1csnn1)N1CCC2(CC1)CN(c1ccccc1)C2 | inactive | 
65 | Nc1nonc1-c1noc(CCCN2C(=O)c3ccccc3C2=O)n1 | inactive | 
66 | Cc1c(C=NCCOCc2ccccc2)cnn1C | inactive | 
67 | C[N+](C)(C)CCCCCNCC12CC3CC(CC(C3)C1)C2 | inactive | 
68 | c1ccc(CNc2cc(-c3ccoc3)ncn2)cc1 |  | -12.4% [at 2.29 µM] (inactive)
69 | CC(C)Cn1c(-c2nn(C)cc2Cl)n[nH]c1=S | inactive | 
70 | CC1(C)CCC=[N+]1[O-] | inactive | 
71 | CCCC1(C(=O)OC)C=C2C(=C(C)C(=O)C2C)CN1 (centres undefined) | inactive | 
72 | CC1(C)C(=O)C(c2ccccc2)=C2CN3C(=O)N(CCc4ccccc4)C(=O)C3(Cc3ccc(C(F)(F)F)cc3)C=C21 (centres undefined) | inactive | 

Row | SMILES | AC50 | activity, negative = inhibition
73 | O=C(Cn1cc(C(F)(F)F)ccc1=O)N1CCN(S(=O)(=O)c2ccccc2)CC1 | inactive | 
74 | COc1ccc(NC(=O)N2CC3(CCN(C(=O)c4c(C)noc4C)CC3)C2)cc1 | inactive | 
75 | Cc1cc(C)n2nc(SCN3C(=O)c4ccccc4C3=O)nc2n1 | inactive | 
76 | CC(C)=CCC/C(C)=C/CO/N=C1/C[C@@H](O)[C@@H](O)[C@@H]2[C@@H]3C(=O)N(Cc4ccc5c(c4)OCO5)C(=O)[C@H]3CC[C@@H]12 |  | -23.6% [at 11.4 µM] (inactive)
77 | c1cncc(-c2cc(-n3ccnc3)ncn2)c1 |  | 12.2% [at 2.29 µM] (inactive)
78 | CCOC(=O)C1=C(C)N=C2SC(C(=O)OC)=CC(=O)N2C1c1ccc(F)cc1 (centres undefined) | 7.08 µM (active) | 
79 | Cc1cc2nc3c(=O)[nH]c(=O)nc-3n(CC(O)C(O)C(O)CO)c2cc1C (centres undefined) | inactive | 
80 | Cn1cccc1C(=O)N1CCC[C@@]2(CCN(Cc3ccc(C#N)cc3)C2)C1 | inactive | 
81 | CCOC(=O)C1CCN(C(=O)c2ccccc2NC(C)=O)CC1 | inactive | 
82 | COc1ccccc1C1CC(c2c(-c3ccccc3)c3cc(Cl)ccc3[nH]c2=O)=NN1S(C)(=O)=O (centres undefined) | 2.82 µM (active) | 
83 | FC(F)(F)c1cc(-c2ccco2)nc(NCCc2ccccc2)n1 | 1.41 µM (active) | 
84 | Cc1ccc(S(=O)(=O)N(CC(=O)N2CCN(c3ccc(F)cc3)CC2)C2CCCCC2)cc1 | 3.55 µM (active) | 
85 | O=C(c1cnccn1)N1CCC2(CC1)CN(C(c1ccccc1)c1ccccc1)C2 | inactive | 
86 | c1cc(CN2CCCCC2)cc(OCCCNc2nc3ccccc3s2)c1 | inactive | 
87 | CS(=O)(=O)Nc1cccc(-c2ccc3ncnc(Nc4ccc(F)cc4)c3c2)c1 |  | -7.12% [at 2.29 µM] (inactive)
88 | S=C1SCN(CCN2CCOCC2)CN1Cc1ccccc1 | 12.6 µM (active) | 
89 | O=c1cnc2cnc(Oc3ccccc3)nc2n1C1CC1 | inactive | 
90 | CC(=O)Nc1ccc(N2CCCCC2)cc1 | inactive | 
91 | O=C(c1ccco1)N1CCN(c2cc(=O)n(C3CCCCC3)c(=O)[nH]2)CC1 | inactive | 
92 | CC(C)c1ccc(CN(C(=O)C2COc3ccccc3O2)C2CCS(=O)(=O)C2)cc1 (centres undefined) | 11.2 µM (active) | 
93 | Cn1cc(-c2nc3cnc(N4CCNCC4)nc3n(CCc3ccccc3)c2=O)c2ccccc21 | 10 µM (active) | 
94 | Cc1cc(C(=O)CSc2nnc(-c3ccccc3)o2)c(C)n1CC1COc2ccccc2O1 (centres undefined) | 3.55 µM (active) | 
